Data from PubChem BioAssay.

Columns and labels:
[1] = test system: Human papillomavirus type 1a protein E7 (residues 44-93); experiment: HPV1a E7 fragment binders on microarrays, primary screen, biochemical, small-molecule microarray, residues 44-93, 635 nm fluorescence (AID 1108); settings: small-molecule microarray binding, fluorescence 635 nm; higher = more signal;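 note: E7 fragment applied at 1 µg/mL in TBST for 1 h at 4 C; score combines spot fluorescence with its signal to noise ratio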
[2] = modulators of HCV replicon luciferase signal, primary screen, HCV replication inhibitor project, Huh7 cells, luciferase reporter (AID 1109); settings: 48 h, higher = more signal;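 note: huh7 hepatoma cells harbouring a luciferase neomycin HCV replicon reporter; luciferase luminescence as measure of HCV replicon replication; test concentration not given here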
[3] = molecular target: Left-right determination factor 2 (Homo sapiens) (UniProt O00292); experiment: LEFTY2 binders on small-molecule microarrays, primary screen, biochemical, small-molecule microarray, 635 nm fluorescence scan (AID 1110); settings: LEFTY2 binding, higher = more signal
Left-right determination factor 2 (Homo sapiens), sequence (O00292 whole entry, looked up): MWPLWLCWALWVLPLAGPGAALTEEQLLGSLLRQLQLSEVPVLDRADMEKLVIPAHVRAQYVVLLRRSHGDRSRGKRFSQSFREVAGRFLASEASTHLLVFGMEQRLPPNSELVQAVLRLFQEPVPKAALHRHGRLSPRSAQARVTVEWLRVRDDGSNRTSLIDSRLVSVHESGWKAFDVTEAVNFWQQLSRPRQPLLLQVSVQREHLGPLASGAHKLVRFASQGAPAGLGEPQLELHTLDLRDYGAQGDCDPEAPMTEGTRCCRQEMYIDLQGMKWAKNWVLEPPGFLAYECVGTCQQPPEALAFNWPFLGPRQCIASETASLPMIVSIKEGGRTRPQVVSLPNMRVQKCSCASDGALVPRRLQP

[4] = molecular target: Calmodulin-1 (Homo sapiens) (UniProt P0DP23); experiment: CALM1 binders on microarrays, EGTA buffer, profiling panel, biochemical, small-molecule microarray, Cy5-labelled CALM1 (AID 1111); settings: Cy5-CALM1 binding fluorescence, higher = more signal;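 note: labelled calmodulin applied in Tris saline Tween buffer holding calcium plus EGTA and DTT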
[5] = molecular target: Calmodulin-1 (Homo sapiens) (UniProt P0DP23); experiment: calcium-bound CALM1 binders on microarrays, profiling panel, artefact control for SMM control-protein annotation, biochemical, small-molecule microarray, Cy5-labelled CALM1, plus calcium (AID 1112); settings: Cy5-CALM1 binding fluorescence, higher = more signal;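 note: score merges spot fluorescence with signal to noise from triplicate slides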
[6] = small-molecule microarray binders of probe aWnt5a, primary screen, biochemical, biotinylated probe, 635/667 nm fluorescence (AID 1113); settings: higher = more signal;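 note: score merges 667 nm fluorescence intensity with signal-to-noise per printed feature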
[7] = small-molecule microarray binders of probe aShh, primary screen, biochemical, biotinylated probe, 635/667 nm fluorescence (AID 1114); settings: higher = more signal;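 note: probe is biotin-labelled aShh protein from a stem cell growth factor screen; measures binding of labelled protein to compounds printed on the slide; score merges feature fluorescence at 667 nm with signal-to-noise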
[8] = small-molecule microarray binders of probe aNog, primary screen, biochemical, biotinylated probe, 635/667 nm fluorescence (AID 1115); settings: higher = more signal;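 note: probe is biotinylated aNog protein used at 0.15 µg/mL for 1 h at 4 C; z-score combines 667 nm fluorescence of each spot with its signal to noise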
[9] = molecular target: Torsin-1A-interacting protein 1 (Homo sapiens) (UniProt Q5JTV8); experiment: LAP1 binders from COS7 cell lysate, primary screen, small-molecule microarray, 635/667 nm fluorescence (AID 1116); settings: COS7-hLAP1 lysate binding, 635 nm fluorescence, higher = more signal
Torsin-1A-interacting protein 1 (Homo sapiens), sequence (Q5JTV8 whole entry, looked up): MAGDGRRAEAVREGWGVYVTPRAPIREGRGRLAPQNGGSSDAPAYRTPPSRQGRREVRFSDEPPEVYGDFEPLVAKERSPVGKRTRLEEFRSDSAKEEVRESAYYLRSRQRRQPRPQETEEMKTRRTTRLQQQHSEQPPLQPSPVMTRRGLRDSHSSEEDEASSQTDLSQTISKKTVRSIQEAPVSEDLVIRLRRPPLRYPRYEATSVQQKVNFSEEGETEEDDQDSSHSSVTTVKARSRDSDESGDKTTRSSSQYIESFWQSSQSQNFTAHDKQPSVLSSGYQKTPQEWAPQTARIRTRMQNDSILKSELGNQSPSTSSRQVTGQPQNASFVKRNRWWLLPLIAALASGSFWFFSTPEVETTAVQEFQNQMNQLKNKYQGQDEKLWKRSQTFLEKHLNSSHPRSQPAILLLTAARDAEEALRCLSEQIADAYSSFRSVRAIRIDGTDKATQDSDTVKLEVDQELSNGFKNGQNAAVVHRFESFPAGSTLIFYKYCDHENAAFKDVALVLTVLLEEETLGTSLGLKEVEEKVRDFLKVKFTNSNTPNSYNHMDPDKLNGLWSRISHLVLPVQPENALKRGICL

[10] = molecular target: Alpha-bungarotoxin (Bungarus multicinctus) (UniProt P60615); experiment: alpha-bungarotoxin binders on microarray, profiling panel, artefact control for SMM control protein annotation, biochemical, small-molecule microarray, Alexa647 label, 635/667 nm fluorescence (AID 1117); settings: alpha-BTX-A647 binding fluorescence, higher = more signal
Alpha-bungarotoxin (Bungarus multicinctus), sequence (P60615 whole entry, looked up): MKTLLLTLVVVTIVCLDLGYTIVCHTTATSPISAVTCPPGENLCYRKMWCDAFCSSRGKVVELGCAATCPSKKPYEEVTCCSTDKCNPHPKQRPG

SMILES | composite z-score [1] | z-score [2] | composite z-score [3] | composite z-score [4] | composite z-score [5] | composite z-score [6] | composite z-score [7] | composite z-score [8] | composite z-score [9] | composite z-score [10]
CC(=O)Nc1cc(Br)ccc1C(=O)NCc1ccccc1 | 1.09 | -0.0162 | -0.174 | 0.851 | 0.517 | -0.0346 | -0.16 | -0.196 | 0.341 | 0.809
O=C1OCCC/C=C\[C@H]2OC34C=CCN(c5ccc6ccccc6c5)C(=O)[C@H]3N(CCCCCO)C(=O)[C@@H]4C12 (stereo not given in full) | -2.53 | -0.57 | -1.07 | -0.381 | -0.645 | -0.28 | 0.0141 | -0.0428 | -1.28 | -0.23
[N-]=[N+]=Nc1ccccc1C[C@]1(C(=O)NCC(O)CO)N=C(c2ccc(OCCCO)cc2)O[C@H]1c1ccccc1 (stereo not given in full) | 1.45 | -0.962 | -1.32 | 1.89 | 0.496 | -0.0924 | -0.0709 | -0.492 | 0.954 | 0.903
C=CCOC(=O)[C@H]1[C@@H]2C(=O)O[C@@H](c3ccccc3)[C@@H](c3ccccc3)N2[C@@H](c2ccc(OCCOC(=O)[C@@H]3C[C@@H]4C(=O)N5CCC[C@H]5C(=O)N4[C@@H]3c3cccc(OCCO)c3)cc2)[C@]12C(=O)Nc1ccc(I)cc12 | 1.39 | -1.46 | 0.872 | 0.784 | -0.0883 | -0.0758 | 0.0098 | 0.935 | -0.571 | 1.39
C=C(/C(=C/C[C@H](OC(=O)c1ccncc1)c1ccc(OCCO)cc1)c1cc(C(=O)OC)ccc1OC)C(C)C | 1.08 | -0.939 | 0.17 | 0.959 | -0.218 | -0.128 | 0.111 | 0.108 | 0.296 | 1.72
COCC(=C=CC[C@H](O)c1cccc(OCCO)c1)CCO | 1.02 | -0.119 | 0.0075 | -0.488 | -0.487 | -0.127 | -0.156 | 0.0395 | -0.0815 | -0.113
O=C(CS)NCCCCCNC(=O)[C@@H]1C[C@@H]2C(=O)NCC(=O)N2[C@@H]1c1ccc(O)cc1 | 0.722 | 0.627 | 0.31 | -0.0523 | -0.109 | -0.165 | -0.0709 | -0.122 | -0.0104 | -0.581
COC(=O)[C@@]1(Cc2ccccc2)[C@H]2c3cc(C(=O)N4CCCC4)n(Cc4c(CO)[nH]cc(C)c4=O)c3C[C@H]2CN1C(=O)c1ccccc1 | -0.596 | -0.783 | -0.169 | 1.71 | 0.893 | 0.0775 | -0.181 | 1.28 | 2.02 | 0.546
C=C(CCCC)C(=O)CC[C@H](OC(=O)c1cccnc1)c1ccc(OCCO)cc1 | -0.574 | -3.61 | -0.327 | -0.556 | -0.736 | -0.0455 | 0.296 | 0.406 | 0.656 | 0.551
CCCC1(C(=O)OC)C=C2C(=C(c3ccccc3)C(=O)C2C)CN1 (stereo not given) | -0.719 | -1.85 | 0.0193 | 0.155 | -0.253 | -0.0203 | 0.108 | 1.75 | 1.05 | 0.287
CCOC(=O)C1=CC[C@@H](c2ccccc2)N(S(=O)(=O)c2ccc(C)cc2)[C@H]1c1ccc(CC)cc1 | 1.4 | -1.8 | 0.353 | 1.21 | 0.511 | -0.0384 | -0.264 | 0.733 | 0.331 | 0.569
COc1ccc(NC(=O)O[C@H]2[C@H](OC(=O)c3cc4ccccc4[nH]3)[C@@H](OC(=O)c3cc4ccccc4[nH]3)[C@@H](OC)O[C@@H]2CO)cc1 | -0.548 | -1.98 | 0.046 | 0.467 | -0.206 | -0.0512 | 0.0121 | -0.0612 | 1.04 | 0.243
CCN(CC)c1ccc(N2CC=CC34O[C@@H]5/C=C\CCC(C)OC(=O)C5[C@H]3C(=O)N(CCCCCO)[C@@H]4C2=O)cc1 (stereo not given in full) | -2.06 | 0.008 | -1.5 | -0.407 | 0.381 | -0.0346 | -0.253 | -0.234 | -1.59 | -0.324
O=C1C2C=CC(C(O)c3c(F)cccc3Cl)N(Nc3ccccc3F)C2C(=O)N1c1ccccc1 (stereo not given) | 1.43 | -0.665 | -0.165 | 1.24 | 0.265 | 0.0136 | 0.701 | 0.933 | 1.43 | 0.543
O=C(O)[C@H](Cc1ccccc1)n1cc(-c2ccccc2)nn1 | 0.52 | 0.36 | 0.506 | 0.14 | -0.372 | -0.152 | -0.237 | 0.297 | 0.635 | 0.327
COc1cc2c(cc1O)C=[N+](Cc1cc3c(cc1Br)OCO3)CC2 | -0.411 | -0.537 | -0.678 | -1.01 | -0.0978 | -0.16 | -0.16 | -0.492 | -0.479 | -2.64
O=C1OCCC=C[C@H]2OC34C=CCN(Cn5nnc6ccccc65)C(=O)[C@H]3N(CCO)C(=O)[C@@H]4C12 (stereo not given in full) | -1.59 | -0.772 | -2.07 | -0.4 | 0.262 | -0.252 | -0.262 | 0.328 | -0.618 | 1.1
CC(C)OC(=O)C=C1C[C@@H](c2cccc(Cl)c2)O[C@@H](c2cccc(Cl)c2)O1 | 0.597 | -0.825 | -0.869 | 1.39 | 1.05 | -0.0735 | -0.0035 | -0.43 | 1.58 | 0.381
C=CCC(OC(C)=O)[C@@H]1[C@@H](N(Cc2cc3ccccc3o2)C(=O)Cc2ccc(OC)cc2)c2cc(OCCCO)ccc2N1C(=O)c1ccc2ccccc2c1 (stereo not given in full) | 0.0806 | -0.359 | -0.0999 | -0.428 | 0.174 | -0.0754 | 0.0062 | -0.125 | 0.0296 | -0.396
NCCCCCNC(=O)[C@H]1C[C@H]2C(=O)N[C@@H](Cc3ccccc3)C(=O)N2[C@H]1c1cccc(OCCO)c1 | 0.509 | -0.82 | 0.115 | 1.85 | 1.06 | 0.0328 | 0.246 | 0.296 | 2.09 | 2.07
COc1ccc(-c2cc3c(c(Cc4ccccc4)n2)[Si](C(C)C)(C(C)C)OC3)cn1 | -0.864 | -0.421 | -0.0979 | -0.646 | 0.0817 | -0.13 | -0.0849 | -0.0855 | -0.0516 | -0.26
COc1cc2c(cc1OC)CN(C(=O)[C@H]1[C@@H]3C(=O)O[C@@H](c4ccccc4)[C@@H](c4ccccc4)N3[C@@H](c3ccccc3OCCO)[C@]13C(=O)Nc1ccc(C#CCCO)cc13)CC2 | 1.37 | -1.79 | 0.61 | 0.234 | -0.114 | 0.0136 | -0.138 | 0.194 | 0.532 | 0.862
